Results filed as inconclusive are left out. Activity calls are given as the source filed them. How the source made its calls, unless noted: active means hit-call score of the fitted dose curve at least 0.9, where 1 is the maximum; inactive means score below 0.9.
What was measured:
[1] = CCTE_Harrill_HTTr_Viability_MCF7: CCTE's 6-hour Cell Viability Assessment for the High-Throughput Transcriptomics (HTTr) Platform, in MCF-7 cells cultured in DMEM + 10% fetal bovine serum, Harrill Lab (AID 2284010)
Method in brief: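 MCF-7 cells in DMEM + 10% FBS, 384-well, exposed 6 h to an eight-point dilution series. Membrane integrity scored by high-content imaging of propidium iodide exclusion; bidirectional fit versus DMSO.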

[2] = CCTE_Harrill_HTTr_Apoptosis_MCF7: CCTE's 6-hour Apoptosis Assessment for the High-Throughput Transcriptomics (HTTr) Platform, in MCF-7 cells cultured in DMEM + 10% fetal bovine serum, Harrill Lab (AID 2284011)
Method in brief: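 Read-out: CellEvent Caspase 3/7 Green signal by high content imaging, gain-of-signal indicating apoptosis. MCF-7 cells, DMEM + 10% FBS, eight-point dilution series, 6 h exposure. Curves fitted bidirectionally relative to DMSO negative control.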

[3] = CCTE_Harrill_HTTr_CellCount_MCF7: CCTE's Cell Proliferation Assessment for the High-Throughput Transcriptomics (HTTr) Platform, Harrill Lab (AID 2284012; active means hit-call score of the fitted dose curve at least 0.9, where 1 is the maximum;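 further: cells exposed to compound for six hours; intended direction is loss of nuclei count meaning fewer cells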)
Method in brief: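 MCF7 cells exposed 6 hours to an eight-point dilution series; Hoechst-stained nuclei counted by high-content imaging. Bidirectional curve fitting against DMSO baseline.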

SMILES | outcome [1] | outcome [2] | outcome [3] | AC50 [1] | AC50 [2] | AC50 [3]
Cc1ccccc1C(OCCN(C)C)c1ccccc1 (stereo unspecified) | inactive | inactive | inactive |  |  | 
CCCCCC(C)OC(=O)COc1ccc(Cl)c2cccnc12 (stereo unspecified) | inactive | inactive | inactive |  |  | 
CC(C)(C)c1ccc(CCC=O)cc1 | inactive | inactive | inactive |  |  | 
CCCCCCCCCCCCOS(=O)(=O)O | inactive | inactive | inactive |  |  | 
C[C@]12CC[C@@H]3c4ccc(O)cc4CC[C@H]3[C@@H]1C[C@@H](O)[C@@H]2O | inactive | inactive | inactive |  |  | 
CCCCC(CC)C(=O)O (stereo unspecified) | inactive | inactive | inactive |  |  | 
CNNCc1ccc(C(=O)NC(C)C)cc1 | inactive | inactive | inactive |  |  | 
CCCCCCCCCCCC(=O)O | inactive | inactive | inactive |  |  | 
c1cnc2c(c1)ccc1cccnc12 | inactive | inactive | inactive |  |  | 
CC(=O)Nc1ccc(S(N)(=O)=O)cc1 | inactive | inactive | inactive |  |  | 
CCCCCCCCCCCCCCC | inactive | inactive | inactive |  |  | 
CC(C)(C)c1ccc(O)c(O)c1 | inactive | inactive | inactive |  |  | 
CC1CCC(CO)CC1 (stereo unspecified) | inactive | inactive | inactive |  |  | 
Brc1ccc(Oc2ccc(Br)cc2Br)cc1 | inactive | inactive | inactive |  |  | 
C[C@]12CC[C@@H]3c4ccc(O)cc4CC[C@H]3[C@@H]1CC[C@@H]2OC(=O)CCC1CCCC1 | inactive | inactive | inactive |  |  | 
CCCCCCCCCCCCOC(=O)c1cc(O)c(O)c(O)c1 | inactive | inactive | inactive |  |  | 
CS(=O)(=O)c1ccc([C@@H](CC2CCCC2)C(=O)Nc2cnccn2)cc1Cl | inactive | inactive | inactive |  |  | 
Nc1ccn([C@@H]2O[C@H](CO)[C@@H](O)C2O)c(=O)n1 (stereo partly specified) | inactive | inactive | inactive |  |  | 
Cc1cc(Cc2cc(C)cc(C(C)(C)C)c2O)c(O)c(C(C)(C)C)c1 | inactive | inactive | inactive |  |  | 

SMILES | outcome [1] | outcome [2] | outcome [3] | AC50 [1] | AC50 [2] | AC50 [3]
O=c1cc(-c2ccccc2)oc2ccc3ccccc3c12 | inactive | inactive | inactive |  |  | 
CCCCCCCCCCCC[N+](C)(C)Cc1ccccc1 |  |  |  | 68.8 µM (active) | 70.8 µM (active) | 70.3 µM (active)
Cc1[nH]nc2c1N=C(c1ccccc1Cl)c1cc([N+](=O)[O-])ccc1N2 | inactive | inactive | inactive |  |  | 
Cn1sccc1=O | inactive | inactive | inactive |  |  | 
CCCCCCCCC(C)=O | inactive | inactive | inactive |  |  | 
CC(C)(c1ccc(Oc2ccc(N)cc2)cc1)c1ccc(Oc2ccc(N)cc2)cc1 | inactive | inactive | inactive |  |  | 
COC1=CC(=O)C[C@@H](C)[C@]12Oc1c(Cl)c(OC)cc(OC)c1C2=O | inactive | inactive | inactive |  |  | 
CCC(=O)O | inactive | inactive | inactive |  |  | 
CC1=CC(=O)c2ccccc2C1=O | inactive | inactive | inactive |  |  | 
CCCCCCCCCCCCCCCCCC[N+](C)(C)Cc1ccccc1 | inactive | inactive | inactive |  |  | 
CC(C)(C)C1CCCCC1O (stereo unspecified) | inactive | inactive | inactive |  |  | 
O=C(NO)c1ccccc1 | inactive | inactive | inactive |  |  | 
C=Cc1ccc(O)c(OC)c1 | inactive | inactive | inactive |  |  | 
Cc1cccc2c1ccc1ccccc12 | inactive | inactive | inactive |  |  | 
Cc1cncc(C)c1 | inactive | inactive | inactive |  |  | 
CC(C)c1c(C(=O)Nc2ccccc2)c(-c2ccccc2)c(-c2ccc(F)cc2)n1CC[C@@H](O)C[C@@H](O)CC(=O)O | inactive | inactive | inactive |  |  | 
C=CC(C)(CCC=C(C)C)OC(C)=O (stereo unspecified) | inactive | inactive | inactive |  |  | 
O=C(O)c1cccc(C(=O)O)n1 | inactive | inactive | inactive |  |  | 

From PubChem BioAssay (EPA / NIEHS)
